# RGS4-Gao reg: human RGS4-Galphao interaction regulation. P09471. Multiplexed bead flow cytometry, RGS4-Galphao binding; actives lie on both sides. binding response (% of control), % at 10 µM. 220,000 compounds, 0.33% hits; in the data active = binding response below about 49% or above about 150%; inactive = in between;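 note: fluorescent Galphao activated with aluminum fluoride binding bead-coupled RGS4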
# Target sequence (P09471 whole entry, looked up): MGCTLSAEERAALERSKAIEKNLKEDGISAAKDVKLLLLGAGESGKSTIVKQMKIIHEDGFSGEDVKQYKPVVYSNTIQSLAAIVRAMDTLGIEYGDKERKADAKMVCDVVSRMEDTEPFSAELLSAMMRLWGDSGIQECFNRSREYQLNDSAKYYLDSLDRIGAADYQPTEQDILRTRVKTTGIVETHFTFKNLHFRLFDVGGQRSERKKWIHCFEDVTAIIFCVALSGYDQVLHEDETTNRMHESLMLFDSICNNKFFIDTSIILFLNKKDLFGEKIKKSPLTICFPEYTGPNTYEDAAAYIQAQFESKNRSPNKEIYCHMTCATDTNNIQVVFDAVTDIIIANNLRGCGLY
# RGS16-Gao: RGS16-Galphao interaction regulator (human); O15492+P09471; bead-based flow cytometry RGS16-Galphao binding, fluorescence; actives lie on both sides; 220,000 compounds, 0.38% hits; binding response (% of control), % at 10 µM;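 note: Galphao activated by GDP with aluminum fluoride before binding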
# RGS8-Gao reg: modulates binding of RGS8 to human Galphao; P09471; multiplexed bead flow cytometry; actives lie on both sides; response (percent of control binding), % at 10 µM; 220,000 compounds, 0.34% hits; in the data active = response below about 60% or above about 140%; inactive = in between;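 note: Galphao activated as the GDP aluminium fluoride complex binding bead-coupled RGS8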
# RGS7-Gao: regulators of human RGS7-Galphao interaction; P09471; Multiplexed bead flow cytometry, RGS7-Galphao binding; actives lie on both sides; binding response (% of control), % at 10 µM; 220,000 compounds, 0.35% hits; AID 1439; in the data active = binding response below about 49% or above about 150%; inconclusive = no clear call, values can overlap the other calls; inactive = in between;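 note: fluorescent Galphao held in activated GDP-AlF4 state binding bead-coupled RGS7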
# GSH fluor: compound fluoresces at 488/530 nm on GSH beads. GSH beads flow cytometry, compound fluorescence 488/530 nm; active compounds read high. fluorescence (KMESF) at 10 µM. 190,000 compounds, 0.25% hits; in the data active = fluorescence above about 89;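 note: glutathione beads carrying GST-tagged Bcl family fusion proteins plus one bare bead set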
# Avidin fluor: compound fluoresces at 488/530 nm on avidin beads. compound fluorescence 488/530 nm, flow cytometry; active compounds read high. fluorescence (KMESF) at 10 µM. 220,000 compounds, 0.38% hits; in the data active = fluorescence above about 47
# RGS-Gao: RGS4-Galphao interaction regulator (human) | shares compounds with RGS16-Gao | multiplexed bead flow cytometry, RGS–Galpha-o binding | RGS4–Galpha-o binding response, % at 10 µM | 1,600 compounds, 99% hits | AID 1504;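 note: fluorescently labeled Galpha-o bound to GDP with aluminium fluoride binding biotinylated RGS beads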
# Target sequence (P09471 whole entry, looked up): as above
# Target sequence (P49798 whole entry, looked up): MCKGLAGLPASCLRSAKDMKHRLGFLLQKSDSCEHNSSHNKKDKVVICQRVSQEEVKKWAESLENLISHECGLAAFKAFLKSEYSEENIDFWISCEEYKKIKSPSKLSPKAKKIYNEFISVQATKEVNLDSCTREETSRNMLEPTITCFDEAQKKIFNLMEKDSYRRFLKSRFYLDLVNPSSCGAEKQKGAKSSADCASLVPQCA
# Biotin-avidin: biotin-avidin bead binding disruption counter-screen; shares compounds with RGS16-Gao; streptavidin beads, fluorescein-biotin binding, flow cytometry; inhibition, % at 10 µM; 1,700 tested, under 10 active; AID 1783;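 active = inhibition above 50%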;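 note: median green fluorescence of gated singlet beads compared with DMSO control wells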
# RGS8-Gao single: confirmation of regulators of human RGS8-Galphao interaction | binding response (% of control), % at 10 µM | bead-based flow cytometry RGS8-Galphao binding, fluorescence; actives lie on both sides | shares compounds with RGS16-Gao | AID 1836 | 1,700 compounds, 3% hits; in the data active = binding response below about 72% or above about 130%; inactive = in between;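 note: Galphao activated as GDP AlF4 complex before binding bead RGS8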
# RGS7-Gao single: RGS7-Galphao interaction regulation, single point confirmation; shares compounds with RGS16-Gao; 1,700 compounds, 7.8% hits; bead-based flow cytometry RGS7-Galphao binding; actives lie on both sides; response (percent of control binding), % at 10 µM; in the data active = response below about 75% or above about 130%; inactive = in between;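 note: fluorescent Galphao activated with GDP and aluminum fluoride binding bead-coupled RGS7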
# RGS16-Gao conf: RGS16-Galphao interaction regulation, single point confirmation; response (% of control binding), % at 10 µM; AID 1838; 1,700 compounds, 4% hits; bead-based flow cytometry, RGS16-Galphao binding; actives lie on both sides; shares compounds with RGS16-Gao; in the data active = response below about 74% or above about 130%; inactive = in between;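 note: Galphao activated as the GDP aluminium fluoride complex binding bead-coupled RGS16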
# RGS4-Gao single: RGS4-Galphao interaction regulation, single point confirmation; shares compounds with RGS16-Gao; RGS4-Galphao binding, multiplexed bead flow cytometry; actives lie on both sides; binding response (% of control), % at 10 µM; 1,700 compounds, 4% hits; in the data active = binding response below about 74% or above about 130%; inactive = in between
# RGS19-Gao conf: confirmation of regulators of human RGS19-Galphao interaction. response (percent of control binding), % at 10 µM. 1,700 compounds, 5% hits. shares compounds with RGS16-Gao. bead-based flow cytometry RGS19-Galphao binding; actives lie on both sides; in the data active = response below about 50% or above about 160%; inactive = in between
# Hits are given with their value; . = inactive; ? = inconclusive; / = no result shown; [ ] = another dose, or the depositor's remark. This is a sample that favours compounds with a hit; in the whole collection about 1.2% have one here. Unless noted, the rule behind the calls is not given here.
SMILES,RGS4-Gao reg,RGS16-Gao,RGS8-Gao reg,RGS7-Gao,GSH fluor,Avidin fluor,RGS-Gao,Biotin-avidin,RGS8-Gao single,RGS7-Gao single,RGS16-Gao conf,RGS4-Gao single,RGS19-Gao conf
CCCC(=O)Nc1cccn(Cc2ccccc2Br)c1=O,/,/,/,/,.,/,/,.,.,.,.,.,.
CCOC(=O)C1(Cc2ccc(OC)cc2)CCN(C(=O)C2=CCCC2)CC1,.,.,.,.,.,.,/,/,/,/,/,/,/
CCOC(=O)c1ccc(NC(=O)CSc2nnc(Cn3c(=O)sc4ccccc43)n2C)cc1,.,.,.,173[activator],.,89,109,.,.,.,.,.,.
CC(C)(C)OC(=O)N1CCC(c2cc(=O)n3[nH]cc(C(=O)Nc4ccc(F)c(Cl)c4)c3n2)CC1,.,.,.,?,/,.,/,/,/,/,/,/,/
O=C(O)c1ccccc1Sc1ccccc1S(=O)(=O)NC1CCCCC1,-11,-4.7,7.1,?,/,.,/,.,.,.,.,.,.
CN(C1CCCCC1)S(=O)(=O)c1ccc(NC(=S)NC(=O)c2cccs2)cc1,.,.,.,.,.,.,/,/,/,/,/,/,/
CCN1/C(=C/C(C)=C/c2sc3ccccc3[n+]2CC)Sc2ccccc21,.,.,53,.,.,.,57,.,.,.,.,.,.
COC(=O)C(NC(C)=O)(Nc1nc2ccc(S(C)(=O)=O)cc2s1)C(F)(F)F (stereo not given),.,-18,.,.,.,.,97,/,/,/,/,/,/
COC(=O)c1ccccc1NC(=S)N(Cc1ccc2c(c1)OCO2)Cc1cc2cc(C)ccc2[nH]c1=O,.,264[activator],.,.,.,.,107,.,.,.,.,.,.
CCn1cnc2sc(C(=O)N(Cc3ccc(N(C)C)cc3)Cc3ccco3)c(C)c2c1=O,.,.,.,.,.,.,/,/,/,/,/,/,/
N#CCCN/N=C(/Cc1nc2ccccc2[nH]1)c1cccc(Cl)c1,247[activator],224[activator],169[activator],198[activator],.,.,/,.,.,.,.,.,.
CCS(=O)(=O)c1nc(S(=O)(=O)c2ccc(Cl)cc2)c(NCc2ccccn2)s1,.,.,.,.,.,.,/,/,/,/,/,/,/
CCOc1cc(/C=N/N2CCOCC2)ccc1OCc1ccc(C(=O)OC)o1,.,.,.,.,.,.,/,/,/,/,/,/,/
C=CCNC(=S)N1CCN(Cc2ccccc2)CC1,.,.,.,.,.,.,/,/,/,/,/,/,/
O=C1CCC(C(=O)OCC(=O)c2ccccc2)N1 (stereo not given),.,.,.,.,.,.,/,/,/,/,/,/,/
CCc1nnc(NC(=O)CC(=O)Nc2ccccc2C(=O)O)s1,/,/,/,/,.,/,/,.,.,.,.,.,.
COc1ccc(S(=O)(=O)Nc2ccc(-n3cccc3)cc2)cc1,22,13,14,?,.,.,/,.,.,.,.,.,.
Cc1ccc(C2=N/C(=C/N3CCOCC3)C(=O)O2)cc1,.,.,.,.,.,.,/,/,/,/,/,/,/
COC(=O)C(/C=N/OCc1ccc([N+](=O)[O-])cc1)NC(=O)c1cccc(Cl)c1 (stereo not given),.,.,.,.,.,.,/,/,/,/,/,/,/
CCOC(=O)c1c(C)nc(SCC(N)=O)c(C#N)c1-c1ccccc1,.,182[activator],.,.,.,.,111,.,.,.,.,.,.
Cc1cc(C)c(S(=O)(=O)N2CCCOC2CNC(=O)C(=O)NCc2ccco2)c(C)c1 (stereo not given),.,.,.,.,.,.,/,/,/,/,/,/,/
CCOC(=O)c1ccccc1NC(=O)CN(c1ccc(OCC)cc1)S(C)(=O)=O,.,.,.,.,.,.,/,/,/,/,/,/,/
Oc1[nH]c2ccccc2c1N=Nc1ccccc1,.,.,.,?,/,.,/,/,/,/,/,/,/
O=C(CN1CCN(c2ccccc2O)CC1)NC(c1ccccc1)c1ccccc1,.,244[activator],.,.,.,.,114,.,.,.,.,.,.
Cc1cc(C(=O)NCc2ccc(F)cc2)n(-c2ccccc2)n1,.,.,.,?,/,.,/,/,/,/,/,/,/
SMILES,RGS4-Gao reg,RGS16-Gao,RGS8-Gao reg,RGS7-Gao,GSH fluor,Avidin fluor,RGS-Gao,Biotin-avidin,RGS8-Gao single,RGS7-Gao single,RGS16-Gao conf,RGS4-Gao single,RGS19-Gao conf
CC(=O)Nc1ccccc1C(=O)C(=O)Nc1ccc(C)c(C)c1,.,251[activator],.,.,.,.,110,.,.,.,.,.,.
O=C(CSc1nc2cc(Cl)ccc2s1)c1ccco1,.,.,.,.,.,.,/,/,/,/,/,/,/
CC(C)(C)NC(=O)COC(=O)c1ccc(Cl)nc1,/,/,/,/,.,/,/,.,.,63.7,.,.,45.0
CCc1cc2ccccc2nc1SCC(=O)Nc1cc(C)on1,.,.,.,.,.,.,/,/,/,/,/,/,/
CCOc1ccc(NC(=O)CSC(N)=O)cc1,.,.,162.6[activator],.,.,.,99.5,.,.,.,.,.,.
Cc1cccc(NCc2cc(Cl)cc(Cl)c2O)n1,274[activator],323[activator],.,278[activator],.,175,/,.,.,.,.,.,.
CCCCCOc1ccc(CSC(=N)N)cc1[N+](=O)[O-],42,.,.,49,.,.,/,.,.,.,.,.,.
C=CCn1c(SCC(=O)NCC2CCCO2)nnc1-c1ccccc1 (stereo not given),.,.,.,.,.,.,/,/,/,/,/,/,/
CCCCOCP(=O)(CCCC)COCCCC,23.7,.,31.6,24.6,.,.,/,.,.,.,.,.,.
Oc1ccccc1/C=N/n1cnn(Cc2ccccc2Cl)c1=S,.,.,.,.,.,.,/,/,/,/,/,/,/
CC(C)(C)c1ccc(C(=O)NNc2cc(N3CCCCC3)nc(N3CCCCC3)n2)cc1,842[activator],560[activator],173[activator],643[activator],119,175,/,.,.,.,.,.,.
O=C(CSc1nnc(-c2cnccn2)n1Cc1ccco1)c1ccc2ccccc2c1,29.2,19.0,21.5,25.3,.,.,/,.,.,.,.,.,.

# Screens (PubChem)
